Measurements taken from publication PMC5540273 (PLoS ONE, 2017).

tested on: DYRK1B; conditions: concentration: 1 μM, replicates: in singlicate; n = 1
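Note: KINOMEscan kinase panel screen.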

Structure (SMILES) | %Inh
CN(C)S(=O)(=O)c1cc(-c2ccc3nccc(-c4cccc(S(N)(=O)=O)c4)c3c2)cnc1N [GSK1669921] | 0%
COc1cccc(NC(=O)NC2CCN(c3ccnc(Nc4cc(OC)c(OC)c(OC)c4)n3)C2)c1 (stereo not drawn) [GSK1379763] | 15%
Fc1ccc(-c2ncn(C3CCNCC3)c2-c2ccnc(Oc3ccc(-c4ccccc4)cc3)n2)cc1 [SB-245391] | 25%
Cn1cc(-c2[nH]c3cc(NC(=O)[C@H](N)C4CCCCC4)cc4c3c2C=NNC4=O)cn1 | 0%
Cl.Cl.NCC(NCc1ccc(-c2ccnc3[nH]ccc23)s1)c1ccccc1 (stereo not drawn) [GSK1321565] | 25%

tested on: DYRK2; conditions: concentration: 1 μM, replicates: in singlicate; n = 1

Structure (SMILES) | %Inh
COc1cc2c(cc1OCCN1CCNCC1)ncc1c3ccc(C#N)cc3[nH]c21 | 73%
CN(c1ccc(NC(=O)Nc2cc(C(F)(F)F)ccc2F)cc1)c1ccnc(Nc2ccc(S(N)(=O)=O)cc2)n1 [GW809893] | 14%
COc1ccc(Nc2nccc(N3CCC(NC(=O)Nc4cccc(OC)c4)C3)n2)cc1 (stereo not drawn) [GSK1379742] | 0%
COc1cccc(-c2ccc3c(NC(=O)C4CC4)n[nH]c3n2)c1 [SB-710903] | 73%
CNC(=O)c1ccccc1Nc1nc(Nc2ccc(N3CCOCC3)cc2)ncc1Cl.Cl [GSK1576028] | 99.1%
O=C(NC1CCN(c2ccnc(Nc3ccc(F)cc3)n2)C1)c1cc2ccccc2s1 (stereo not drawn) [GSK1379716] | 0%
O=C(Nc1cccc(Oc2ccc3nc(NC(=O)C4CC4)cn3n2)c1)c1ccccc1C(F)(F)F | 0%
Cl.c1ccc(-c2ccc3c(Nc4ccc5[nH]ncc5c4)ccnc3c2)nc1 [GW440137] | 26%
Cl.Cl.NCC(NC(=O)c1cc(-c2ccccc2)c(-c2ccnc3[nH]ccc23)s1)c1ccccc1 (stereo not drawn) [GSK1321561] | 25%
C[C@@H](Oc1cc(-n2cnc3cc(-c4ccnc(NCCS(C)(=O)=O)c4)ccc32)sc1C(N)=O)c1ccccc1Cl [GSK907232] | 15%
O=C(Nc1cccc(-c2nn3ccccc3c2-c2ccnc(Nc3cccc(F)c3)n2)c1)c1c(F)ccc(F)c1Cl [GSK357952] | 11%
Cc1occc1-c1ncc(OC[C@@H](N)Cc2c[nH]c3ccccc23)cc1-c1ccc2[nH]nc(C)c2c1.O=C(O)C(F)(F)F [GSK682037] | 26%
CCc1ccc(-c2ccc3c(c2)-c2c(cnn2C)S(=O)(=O)N3C)cc1 | 0%
O=c1[nH]cc(-c2ccc(N3CCOCC3)cc2)c2sc(-c3cn[nH]c3)cc12 [GSK2276055] | 89%
Cc1cccc(NC(=O)Nc2ccc(Oc3ncnc4ccn(C)c34)cc2)c1 | 0%
CC(C)(C)c1ccc2nccc(Nc3cccc(O)c3)c2c1 [GW856795] | 51%
COc1cc(Nc2nccc(-c3c(-c4cccc(NC(=O)c5c(F)cccc5F)c4)nn4ccccc34)n2)cc(OC)c1OC [GSK323521] | 0%
CCn1c(-c2nonc2N)nc2c(C#CC(C)(C)O)ncc(OCCCCN)c21.O=C(O)C(F)(F)F.O=C(O)C(F)(F)F [GSK507274] | 8%
O=C(Nc1cccc(-c2nn3ncccc3c2-c2ccnc(Nc3ccccc3)n2)c1)c1c(F)cccc1F [GSK198271] | 26%

Structure (SMILES) | %Inh
Cn1cc(-c2ccc3c(c2)CCN3C(=O)Cc2cccc(Cl)c2)c2c(N)ncnc21 [GSK2606590] | 5%
CN1CCN(Cc2cccc(-c3ccc4c(Nc5ccc(Oc6ccccc6)cc5)ccnc4c3)c2)CC1 [GW578342] | 0%
Oc1cc(Nc2ccnc3cc(I)ccc23)ccc1F [GW552771] | 8%
CCCCc1nn2ncccc2c1-c1ccnc(Nc2ccc(N3CCN(C)CC3)cc2)n1 [GW684941] | 3%
O=C(Nc1n[nH]c2cc(-c3ccoc3)ccc12)C1CC1 [SB-738481] | 75%
COc1cccc(C2=C(Nc3ccc(Cl)c(C(=O)O)c3)C(=O)NC2=O)c1 [SB-390769] | 100%
CCS(=O)(=O)c1ccc(OC)c(Nc2nccc(-c3c(-c4cccc(NC(=O)c5c(F)cccc5F)c4)nn4ncccc34)n2)c1 [GSK326180] | 16%
Nc1ncc(-c2cccnc2)c2scc(-c3ccc4c(c3)CCN4C(=O)Cc3ccccc3)c12 [GSK683281] | 24%
Cc1ccc(C(=O)N2CC[C@@H](O)C2)cc1-n1c(C)cc(OCc2ccc(F)cc2F)c(Br)c1=O | 0%
CC(=O)Nc1nc2cnc(Nc3cc(NC(=O)c4cccc(C5(C#N)CC5)c4Cl)ccc3C)nc2s1 | 8%
COc1cc(Nc2nccc(N3CCC(NC(=O)c4cc5ccccc5s4)C3)n2)cc(OC)c1OC (stereo not drawn) [GSK1379760] | 19%
Cc1ccc(C(=O)Nc2ccc(Nc3ccnc4cc(-c5nccs5)ccc34)cc2O)cc1.Cl [GW494702] | 0%
Cc1ccc(C)c(NC(=O)NC2CCN(c3ccnc(Nc4ccc(F)cc4)n3)C2)c1 (stereo not drawn) [GSK1379720] | 8%
CN(C)S(=O)(=O)c1cc(-c2ccc3nccc(-c4cccc(S(N)(=O)=O)c4)c3c2)cnc1N [GSK1669921] | 44%
COc1cccc(NC(=O)NC2CCN(c3ccnc(Nc4cc(OC)c(OC)c(OC)c4)n3)C2)c1 (stereo not drawn) [GSK1379763] | 4%
Fc1ccc(-c2ncn(C3CCNCC3)c2-c2ccnc(Oc3ccc(-c4ccccc4)cc3)n2)cc1 [SB-245391] | 36%
Cn1cc(-c2[nH]c3cc(NC(=O)[C@H](N)C4CCCCC4)cc4c3c2C=NNC4=O)cn1 | 92.3%
Cl.Cl.NCC(NCc1ccc(-c2ccnc3[nH]ccc23)s1)c1ccccc1 (stereo not drawn) [GSK1321565] | 80%
